From PubChem BioAssay AID2534 (National Center for Advancing Translational Sciences (NCATS), 2010)
Inconclusive results are not listed. Calls of active or inactive are those of the source. The call rests on the fitted dose curve; in most records, active means well fitted curve in the direction sought with a large enough effect; inconclusive means small, poorly fitted or top-dose-only effect, or effect the other way, or another doubt; inactive means no such curve, though single readings can be large or run the other way.

target: Pyruvate kinase PKLR (Homo sapiens) (UniProt P30613); assay: Secondary Concentration-Response Assay for Activators of Human Reticulocyte Pyruvate Kinase: for Probe SAR; settings: purified hPK-R, ATP production, Kinase-Glo luminescence; series mostly up to 57.5 µM; activity change, negative = inhibition: at the top concentration
Sequence (P30613 whole entry, looked up): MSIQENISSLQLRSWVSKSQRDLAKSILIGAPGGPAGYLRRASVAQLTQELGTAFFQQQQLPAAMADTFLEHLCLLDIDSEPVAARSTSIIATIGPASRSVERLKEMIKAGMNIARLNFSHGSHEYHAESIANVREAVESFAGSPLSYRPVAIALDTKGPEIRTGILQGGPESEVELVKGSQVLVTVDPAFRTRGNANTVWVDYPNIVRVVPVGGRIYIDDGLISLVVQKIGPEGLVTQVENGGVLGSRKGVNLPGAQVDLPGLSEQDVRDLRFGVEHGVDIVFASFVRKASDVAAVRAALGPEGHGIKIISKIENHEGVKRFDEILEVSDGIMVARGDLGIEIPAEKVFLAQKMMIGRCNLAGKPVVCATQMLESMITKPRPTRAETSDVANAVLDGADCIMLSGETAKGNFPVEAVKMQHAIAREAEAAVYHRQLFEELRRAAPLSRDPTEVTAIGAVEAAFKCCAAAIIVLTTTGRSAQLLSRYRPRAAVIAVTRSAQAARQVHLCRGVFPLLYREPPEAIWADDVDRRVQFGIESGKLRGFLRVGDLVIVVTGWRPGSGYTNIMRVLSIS
Text: NIH Chemical Genomics Center [NCGC]
Wael M. Rabeh, Lyudmila Nedyalkova and Hee-Wan Park [Structural Genomics Consortium, 100 College St. Toronto, Ontario, Canada]
Human pyruvate kinase reticulocyte (hPK-R) enzyme was supplied as a highly purified (>95% pure) preparation from Structural Genomics Consortium in Toronto (Ontario, Canada) and assayed for its ability to generate ATP from ADP using phosphoenolpyruvate (PEP) as a substrate. ATP generation was detected in a coupled reaction by luciferase-mediated luminescence, an ATP-dependent process. Pyruvate kinase substrates, PEP and ADP, were present in the assay at Km and approximately 10-fold below Km respectively. The enzyme was assayed at an intermediate level of activity to screen for both inhibitors and activators.
NCGC Assay Protocol Summary for R-isoform
Three uL of substrate mix (at r.t.) in assay buffer (50 mM Imidazole pH7.2, 50 mM KCl, 7 mM MgCl2, 0.01% Tween 20, 0.05% BSA) was dispensed into white solid bottom 1,536 well microtiter plates so that the final concentrations of substrates in the assay were 0.1 mM ADP and 0.5 mM PEP. 23 nL of compound were delivered by a pin tool and 1 uL of enzyme mix (final concentration of 0.1 nM) in assay buffer (4 degree Celsius) was added. Plates were incubated at room temperature for 1 hour. Two uL of detection mix (Kinase-Glo, Promega; at 4 degree Celsius protected from light) was added and luminescence read by a ViewLux (Perkin Elmer) at 1 second exposure/plate. Data were normalized to the uninhibited (row 31). Additionally, a no enzyme and 5-fold enzyme control was dispensed in row 32, split equally between the two conditions.

Activity change, negative = inhibition, inactive:
O=C1c2ccccc2C(=O)N1c1cccnc1 -5.55%
O=C1c2ccccc2C(=O)N1c1cccc2ncccc12 10.5%
Cc1cc(N2C(=O)c3ccccc3C2=O)no1 -6.05%
Cc1ccc(NS(=O)(=O)c2ccc3c(c2)CCC(=O)N3)cc1 13.9%
O=C1c2ccccc2C(=O)N1Cc1ccccn1 5.95%
O=C1CCc2cc(S(=O)(=O)Nc3ccccc3-c3ccccc3)ccc2N1 0.876%
O=C1CCc2cc(S(=O)(=O)Nc3cccnc3)ccc2N1 1.36%
Cc1ccccc1NS(=O)(=O)c1ccc2c(c1)CCC(=O)N2 12.2%
CCNc1cccc(S(=O)(=O)N2CCCN(S(=O)(=O)c3ccc4c(c3)OCCO4)CC2)c1 25.1%
O=C1CCc2cc(S(=O)(=O)Nc3cccc(F)c3)ccc2N1 -6.29%
COc1ccc(NS(=O)(=O)c2ccc3c(c2)CCC(=O)N3)cc1 15.1%
O=C1c2ccccc2C(=O)N1c1ccc(Cl)cc1 3.5%
Cc1cccc(NS(=O)(=O)c2ccc3c(c2)CCC(=O)N3)c1 10.5%
Cc1cc(NS(=O)(=O)c2ccc3c(c2)CCC(=O)N3)ccc1Cl 6.47%
O=C1CCc2cc(S(=O)(=O)Nc3cccc(-c4ccccc4)c3)ccc2N1 8.1%
O=C1c2ccccc2C(=O)N1c1cccc2cnccc12 4.76%
O=C1CCc2cc(S(=O)(=O)Nc3ccc(Cl)cc3)ccc2N1 5.94%
O=C1c2ccccc2C(=O)N1c1ccncc1 4.7%
O=C1CCc2cc(S(=O)(=O)Nc3ccc(Cl)c(Cl)c3)ccc2N1 4.75%
O=C1c2ccccc2C(=O)N1C1CCCCC1 3.22%
O=C1CCc2cc(Cl)c(S(=O)(=O)Nc3ccc(Cl)c(Cl)c3)cc2N1 -1.27%
Cc1ccc(N2C(=O)c3ccccc3C2=O)c(C)c1 3.05%
O=C1CCc2cc(S(=O)(=O)Nc3cccc(B(O)O)c3)ccc2N1 -0.773%
O=C1CCc2cc([S+](=O)([O-])NC3CCOCC3)ccc2N1 -3.67%
Cc1ccc(C)c(SC2=N[S+](=O)([O-])c3cc(C(=O)Nc4ccc5ncccc5c4)ccc32)c1 -22.6%
O=C1c2ccccc2C(=O)N1c1ccc2ncccc2c1 14.8%
O=C1c2ccccc2C(=O)N1c1cnc2ccccc2c1 10.5%
CCCCN1C(=O)c2ccccc2C1=O 4.02%
O=C1c2ccccc2C(=O)N1c1cncc2ccccc12 9.51%
CNc1cccc(S(=O)(=O)N2CCCN(S(=O)(=O)c3ccc4c(c3)OCCO4)CC2)c1 22.1%
O=C1CCc2cc(S(=O)(=O)NCc3ccccc3)ccc2N1 8.42%
COC(=O)c1ccc2c(c1)S(=O)(=O)N=C2Sc1cc(C)ccc1C -60.5%
Cc1ccc(Cl)cc1NS(=O)(=O)c1cc2c(cc1Cl)CCC(=O)N2 -2.79%
COc1ccccc1NS(=O)(=O)c1ccc2c(c1)CCC(=O)N2 3.88%
O=C1CCc2cc(S(=O)(=O)Nc3cccc(C(F)(F)F)c3)ccc2N1 1.1%
O=C1c2ccccc2C(=O)N1Cc1ccccc1 8.92%
O=C(O)c1ccccc1SC1=NS(=O)(=O)c2ccccc21 -92.8%
O=C1CCc2cc(S(=O)(=O)Nc3ccccn3)ccc2N1 7.53%
O=C1c2ccccc2C(=O)N1c1ccccn1 3.08%

outcome, inactive:
O=S(=O)(c1ccc2c(c1)OCCO2)N1CCN(S(=O)(=O)c2c(F)cccc2F)CC1
